Experimental data: PubChem BioAssay (NCI)
Compounds without any hit were thinned out: in the full panel of roughly 83,000, 20% have a hit.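 Method: cells in 96-well plates; compound added at one concentration; 48 h incubation; percent growth measured; values under 10 scored active.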 Activity calls are given as the source filed them.

Key:
Assay in all cases: NCI-60 one-dose screen, 48 h (100 = growth as untreated, 0 = no growth, -100 = all killed)
SK-MEL-2 melanoma = details: 10 µM unless noted
EKVX NSCLC = details: 10 µM
SN12C renal = details: 10 µM unless noted
UO-31 renal = details: 10 µM unless noted
TK-10 renal = details: 10 µM unless noted
ACHN renal = details: 10 µM unless noted
CAKI-1 renal = details: 10 µM unless noted
A498 renal = details: 10 µM unless noted
CCRF-CEM leukemia = details: 10 µM
MOLT-4 leukemia = details: 10 µM unless noted

Measured: growth

CCC(CCCN1C(=O)c2ccccc2C1=O)Nc1cc(OC)cc2c(C)ccnc12 (stereo not given)
inactive: SK-MEL-2 melanoma 87% | EKVX NSCLC 84.5% | SN12C renal 97.8% | UO-31 renal 115% | TK-10 renal 120% | ACHN renal 100% | CAKI-1 renal 75.7% | A498 renal 60% | CCRF-CEM leukemia 105% | MOLT-4 leukemia 66.3%

COc1cc(OC)cc(-c2ccc(-c3ccc(C(=N)N)cc3)s2)c1
active: SK-MEL-2 melanoma -58.3% | EKVX NSCLC -83.6% | SN12C renal -76.9% | UO-31 renal -78% | TK-10 renal -83.7% | ACHN renal -90% | CAKI-1 renal -93.7% | A498 renal -92% | CCRF-CEM leukemia -59.7% | MOLT-4 leukemia -48.8%

Cc1cc(CSc2ccc(Cl)cc2)ccc1N
active: CCRF-CEM leukemia 3.59%
inactive: SK-MEL-2 melanoma 99.7% | EKVX NSCLC 85.8% | SN12C renal 42% | UO-31 renal 29.4% | TK-10 renal 101% | ACHN renal 102% | CAKI-1 renal 95.1% | A498 renal 99.7% | MOLT-4 leukemia 49.7%

CCOC(=O)c1c(C)oc2ncnc(Nc3ccc(NC(=O)Nc4ccc(CC)cc4)cc3)c12
inactive: SK-MEL-2 melanoma 120% | EKVX NSCLC 102% | SN12C renal 107% | UO-31 renal 94.8% | TK-10 renal 112% | ACHN renal 98.9% | CAKI-1 renal 98.4% | A498 renal 109% | CCRF-CEM leukemia 93.8% | MOLT-4 leukemia 98.7%

CC(=O)Nc1nc(C)c(C(=O)N/N=C/N2CCOCC2)s1
inactive: SK-MEL-2 melanoma 34.1% | EKVX NSCLC 122% | SN12C renal 105% | UO-31 renal 89% | TK-10 renal 103% | ACHN renal 104% | CAKI-1 renal 140% | A498 renal 110% | CCRF-CEM leukemia 76.3% | MOLT-4 leukemia 188%

CCOC(=O)c1cc(-c2ccc(OC)cc2)[nH]c1NNC(=O)CCOC
inactive: SK-MEL-2 melanoma 103% | EKVX NSCLC 101% | SN12C renal 107% | UO-31 renal 77% | TK-10 renal 63.7% | ACHN renal 107% | CAKI-1 renal 88.8% | A498 renal 77.8% | CCRF-CEM leukemia 57.8% | MOLT-4 leukemia 58.1%

COc1ccc(Cn2cc3c(c2-c2ccccc2)CCc2cnoc2-3)cc1N
active: CAKI-1 renal 7.24% | A498 renal 1.34%
inactive: SK-MEL-2 melanoma 41% | EKVX NSCLC 16.5% | SN12C renal 36.2% | UO-31 renal 29.7% | TK-10 renal 76.2% | ACHN renal 31% | CCRF-CEM leukemia 18% | MOLT-4 leukemia 25.3%

O=C(Nc1cccc(Cn2c(=O)[nH]c3ccc(Oc4ncccn4)cc3c2=O)c1)c1cc(Cl)cc(Cl)c1
inactive: SK-MEL-2 melanoma 55.1% | EKVX NSCLC 72.3% | SN12C renal 59.4% | UO-31 renal 65.6% | TK-10 renal 71.5% | ACHN renal 19.8% | CAKI-1 renal 91% | A498 renal 85.3% | CCRF-CEM leukemia 77.9% | MOLT-4 leukemia 63.8%
